Measured values: PubChem BioAssay
Measured potencies and affinities stand elsewhere. Records with an inconclusive call do not appear.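 How the source made its calls, unless noted: active means fitted dose curve reaches 40% lysis signal rise at or below the highest valid concentration tested for that sample; inconclusive means flat fit between 30% and 70%, or poor curve fit; inactive means signal falls, stays flat within 30%, or no crossing.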

assay: fungal growth arrest, C. neoformans – Alamar Blue, cherry-picks, dose response (AID 686998;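 active means falling signal with fitted half-maximal potency no higher than twice the top valid tested dose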); settings: Cryptococcus neoformans growth, 24 h; series mostly up to 35 µM; activity change, negative = inhibition: at the top concentration

Activity change, negative = inhibition, inactive:
COCC(=O)NC[C@H]1N[C@H](CO)[C@H]1c1ccc(C2=CCCC2)cc1 -4.25%
S=C(Nc1ccc(Cl)cc1Cl)Nc1ccccc1Oc1ccccc1 -28.9%
Cc1cccc(C)c1NC(=O)C1CCCN1C(=O)NCc1ccccc1 (centres undefined) 4.27%
COc1ccc(NC(=O)N(C)C[C@@H]2OCCCC[C@@H](C)Oc3ccc(NC(=O)Nc4ccc5c(c4)OCO5)cc3C(=O)N([C@@H](C)CO)C[C@H]2C)cc1 35.4%
Cc1noc(C)c1S(=O)(=O)Nc1ccc2c(c1)CC(=O)N([C@H](C)CO)C[C@H](C)[C@H](CN(C)S(=O)(=O)c1cccs1)O2 16.8%
COc1cccc(S(=O)(=O)N(C)C[C@@H]2OCc3ccccc3-c3ccccc3C(=O)N([C@@H](C)CO)C[C@@H]2C)c1 10.1%
CCNC(=O)C[C@H]1CC[C@H](NC(=O)NC2CCCCC2)[C@@H](CO)O1 -18.8%
CCCC(C)(C)C(=O)N1CCC1(C)C(=O)Nc1ccc(C)cc1 (centres undefined) 13.8% [at 50 µM]
O=C(CC1CC1)N1[C@@H]2CN(S(=O)(=O)c3ccccc3)c3ccccc3[C@@H]2[C@@H]1CO 13.1%
CO[C@@H]1CN(C)C(=O)c2cc(NS(=O)(=O)c3cccc(C)c3)ccc2OC[C@@H](C)NC[C@H]1C -9.93%
C[C@H](O)C#Cc1ccc2c(c1)O[C@H](CN(C)Cc1ccncc1)[C@H](C)CN([C@H](C)CO)S2(=O)=O -25%
C[C@@H]1CCCCO[C@@H](CN(C)C(=O)CCCN(C)C)[C@@H](C)CN([C@H](C)CO)C(=O)c2cc(NC(=O)Cc3ccccc3)ccc2O1 23.8%
C[C@@H]1CCCCO[C@@H](CN(C)C(=O)Nc2ccc3c(c2)OCO3)[C@@H](C)CN([C@H](C)CO)C(=O)c2cc(NC(=O)Nc3cccc4ccccc34)ccc2O1 54.3% [at 30 µM]

assay: C. neoformans lysis by adenylate kinase leakage – AK release luminescence, cherry-picks, dose response (AID 687000); settings: 4 h, 100% = twice the neutral-control signal; series mostly up to 15 µM; lysis activity: at the top concentration;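 further: luminescent detection of adenylate kinase leaking from lysed yeast; 0% = median neutral control signal and 100% = double that signal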

Lysis activity, inactive:
O=C(C1CCOCC1)N1C[C@H]2[C@@H](c3ccccc31)[C@@H](CO)N2Cc1ccccc1Cl 6.29%
CC(C)CC#Cc1ccc2c(c1)O[C@H](CN(C)C(=O)C1CCC1)[C@@H](C)CN([C@@H](C)CO)S2(=O)=O 12.6%
COc1ccc(C2CC(c3cccs3)=NN2C(=O)c2ccco2)cc1OC (centres undefined) 4.54%
N#C[C@H]1[C@@H](c2ccc(C#CCC3CCCC3)cc2)[C@@H](CO)N1C(=O)c1ccccn1 -19.5%
CN1C[C@@H]2C(c3ccc(C(F)(F)F)cc3)C3(c4ccccc4)CC2(C3)[C@H]1c1ccccc1 (some centres undefined) -71.4%
Cc1ccc(OCC(=O)NC(C)c2ccccc2)cc1 (centres undefined) 0.954%
Cc1ccc2cc(NC(=O)c3ccccc3)ccc2n1 -74.5%
C[C@@H]1CN([C@H](C)CO)S(=O)(=O)c2ccc(-c3ccccc3)cc2O[C@H]1CN(C)C(=O)C1CCCCC1 -14.2%
CNC[C@@H]1OCCCC[C@@H](C)Oc2ccc(NC(=O)NC(C)C)cc2C(=O)N([C@@H](C)CO)C[C@H]1C -2.13%
Cc1ccc(N2CCN(C(CCc3ccccc3)C(=O)Nc3c(C)cccc3C)CC2)cc1 (centres undefined) -16.7%
C[C@@H]1CN([C@@H](C)CO)C(=O)Cc2cc(NS(=O)(=O)c3ccccc3)ccc2O[C@@H]1CN(C)Cc1ccc(Cl)c(Cl)c1 -14.6%
C(=Nn1cnnc1)c1ccc2c(c1)CCC2 -6.94%
O=C(CN(c1ccc(F)cc1)S(=O)(=O)c1ccccc1)NCCSC1CCCCC1 6.23%
CC(C)NC(=O)Nc1ccc2c(c1)CC(=O)N([C@H](C)CO)C[C@H](C)[C@@H](CN(C)C(=O)Nc1ccc3c(c1)OCO3)O2 6.43%
COc1ccc(N2CCN(C(=O)CSc3ncnc4c3cnn4-c3ccccc3C)CC2)cc1 3.19%
C/C=C/c1ccc([C@@H]2[C@H]3CN(C(=O)Nc4ccc(OC)cc4)CCCCN3[C@H]2CO)cc1 -13%
Cc1ccc(NC(=S)Nc2ccc(Cl)c(Cl)c2)c(OC(F)F)c1 -60.2%
Cc1ccc(-n2ncc3c(SCC(N)=O)ncnc32)cc1C -15.7%
COC(=O)C1=C(C)N(Cc2ccc(Br)cc2)C(=S)NC1c1cccc(Br)c1 (centres undefined) 2.41%
COc1cccc(NC(=O)CN2CCN(S(=O)(=O)c3ccc(C(C)C)cc3)CC2)c1 -3.04%
CC(=O)c1sc(NC(=O)c2cc(-c3ccccc3)nn2-c2ccccc2)nc1C -17.2%
CN1CCN(CCCNC(=O)c2ccc(/C=C3\Oc4ccccc4N(Cc4ccccc4F)C3=O)cc2)CC1 197%
Cc1cccc(NC(=S)NN(Cc2ccccc2)c2ccccc2)c1C -0.938%
CCc1ccc(NC(=O)[C@H](C)NC(=O)C2CCN(C(=O)[C@@H](N)C(C)C)CC2)cc1 -1.92%
CC(=O)c1sc(NC(=O)C2(F)C(F)(F)C(F)(F)C(F)(F)C(F)(F)C2(F)F)nc1C -73%
O=C(Oc1ccc2c3c(c(=O)oc2c1)CCCC3)c1ccco1 -44.6%
